Screens as filed in PubChem.
Compounds with a hit are over-represented: about 2.8% of the library has one in this group of screens.
PP1 counter = PP1-alpha (human) inhibition in PP5 counter-screen; P62136; purified PP1alpha, OMFP fluorescence; inhibition, % at 6.7 µM; 0.9% of 320,000 active;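 active means inhibition above the mean inhibition of all tested compounds plus 3 SD, computed separately for each screening campaign, cut at about 15% in these data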
IDE cell activ = boosts human insulin-degrading enzyme activity in HEK cells; P14735; FAbeta-B cleavage, fluorescence polarization; 0% vehicle, 100% cell-free pure enzyme wells; activation, % at 5.96 µM; 0.073% of 340,000 active;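 active means activation above the mean of all tested compounds plus 3 SD, set per screening campaign, cut at about 17% in these data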
Granule exo inh = blocks lytic granule exocytosis; TALL-104 LAMP-1 surface exposure, flow cytometry; cells stimulated with thapsigargin and PMA; inhibition, % at 10 µM; 0.66% of 360,000 active; AID 651702;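 active means inhibition above about 55%, limit read from the data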
SKKanGAS inh = inhibitors of SKKanGAS S. pyogenes growth in kanamycin (SK-promoter or general growth effect); BacTiter-Glo, 6 h; inhibition, % at 7.5 µM; 1.3% of 300,000 active; AID 1662;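 active means mean replicate score, as percent of positive control median, at least 50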;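 further: strain carries kanamycin resistance gene driven by streptokinase promoter and grows in 40 µg/ml kanamycin; loss of luminescence reflects streptokinase promoter inhibition or plain growth inhibition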
IDE inh = inhibits human insulin-degrading enzyme in HEK cells | P14735 | FAbetaB cleavage, fluorescence polarization | inhibition, % at 5.59 µM | 0.41% of 320,000 active | AID 434962;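 active means percent inhibition above the average of all tested compounds plus 3 SD, set per screening campaign, cut at about 16% in these data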;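 further: IDE supplied by intact live HEK cells; FP after avidin binding of uncleaved biotin substrate so inhibition keeps polarization high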
PP5 primary = PP5 (human) phosphatase inhibition | 0.18% of 320,000 active | inhibition, % at 6.7 µM | P53041 | purified PP5c, OMFP substrate fluorescence;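 active means inhibition above the campaign's mean inhibition across all tested compounds plus 3 SD, cut at about 9.5% in these data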
Target sequence (P53041 whole entry, looked up): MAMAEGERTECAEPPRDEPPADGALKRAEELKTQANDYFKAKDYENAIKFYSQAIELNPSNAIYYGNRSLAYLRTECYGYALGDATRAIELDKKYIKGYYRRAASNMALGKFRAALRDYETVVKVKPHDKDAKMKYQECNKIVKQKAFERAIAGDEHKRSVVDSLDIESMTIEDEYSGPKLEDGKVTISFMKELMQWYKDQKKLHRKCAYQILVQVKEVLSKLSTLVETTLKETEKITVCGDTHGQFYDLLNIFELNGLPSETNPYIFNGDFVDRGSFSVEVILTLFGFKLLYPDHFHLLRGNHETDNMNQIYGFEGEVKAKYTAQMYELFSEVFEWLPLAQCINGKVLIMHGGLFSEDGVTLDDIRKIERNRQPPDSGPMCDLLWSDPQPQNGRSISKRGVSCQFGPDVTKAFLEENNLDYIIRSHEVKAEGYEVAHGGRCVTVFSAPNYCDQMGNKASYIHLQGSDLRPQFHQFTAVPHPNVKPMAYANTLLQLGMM
PP1 confirm = human PP1 phosphatase inhibition, confirmation; shares compounds with PP1 counter; purified PP1alpha, OMFP substrate fluorescence; inhibition, % at 6.7 µM; 52% of 1,900 active; AID 2358;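 active means mean PP1 inhibition above a set limit taken from the earlier primary screen, cut at about 15% in these data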
PP5 counter = inhibits human PP5 phosphatase in PP1 counter-screen; shares compounds with PP1 counter; purified PP5c, OMFP fluorescence; inhibition, % at 6.7 µM; 4% of 1,900 active;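 active means mean PP5 inhibition over triplicate wells above about 9.5% taken from the earlier PP1 screen, limit read from the data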
Each line names hits and unclear results; the compound was inactive in the other large screens (follow-up assays come after a bar, where shown).

CC(=O)Nc1ccc(OC(=O)c2ccco2)cc1	PP1 counter 19 | PP1 confirm inactive | PP5 counter inactive
Cc1cccc(OCc2nnc(SCC(=O)N3c4ccccc4CCc4ccccc43)o2)c1	PP1 counter 19 | PP1 confirm inactive | PP5 counter inactive
COc1cc(OC)nc(NC(=O)CS(=O)(=O)c2ccccc2)n1	PP1 counter 30 | PP1 confirm inactive | PP5 counter inactive
C#CCOCCOCCOCCNc1nc(N2CCN(C(=O)[C@H](Cc3cc4ccccc4[nH]3)n3cc([C@@H](N)C(C)CC)nn3)CC2)nc(N2CCN(C(=O)[C@H](Cc3cc4ccccc4[nH]3)n3cc([C@@H](N)Cc4ccc(O)cc4)nn3)CC2)n1 (stereo not given in full)	PP1 counter 84 (no result: IDE cell activ, Granule exo inh) | PP1 confirm 78 | PP5 counter inactive
COc1cc(/C=N/NC(=O)c2cccc(S(=O)(=O)N3CCCC3)c2)cc(OC)c1O	none
CC(C)(C)c1ccc(S(=O)(=O)N2CCC(N3CCCCC3)CC2)cc1	none
O=C(c1ccc2nc(-c3ccco3)c(-c3ccco3)nc2c1)N1CCN(c2ncccn2)CC1	PP1 counter 33 | PP1 confirm inactive | PP5 counter inactive
CCOC(=O)C1(Cc2cccc(OC)c2)CCN(C/C=C/c2ccc(OC)cc2)CC1	none
C/C(CC(=O)Nc1ccc(Cl)c(C(F)(F)F)c1)=N\NC(=O)c1cc2ccccc2cc1O	PP1 counter 19, SKKanGAS inh 95 | PP1 confirm inactive | PP5 counter inactive
O=C(CNS(=O)(=O)c1ccc(Br)cc1Cl)OCC(=O)c1ccc[nH]1	PP1 counter 35 | PP1 confirm inactive | PP5 counter inactive
CCCn1cnnc1CNC(=O)C1CCC(=O)N(CCc2cccc(F)c2)C1 (stereo not given)	none
O=C(COC(=O)CSc1ccc(Cl)cc1)NCCc1ccccc1	none (no result: PP1 counter, SKKanGAS inh, IDE inh, PP5 primary)
C#CCOCCOCCOCCNc1nc(N2CCN(C(=O)[C@H](Cc3ccc(O)cc3)n3cc([C@@H](N)C(C)CC)nn3)CC2)nc(N2CCN(C(=O)[C@H](Cc3cc4ccccc4[nH]3)n3cc([C@@H](N)CC(C)C)nn3)CC2)n1 (stereo not given in full)	PP1 counter 20 (no result: IDE cell activ, Granule exo inh) | PP1 confirm inactive | PP5 counter inactive
CCOc1cc(/C=N/NC(=O)Cn2nc([N+](=O)[O-])cc2C)ccc1OCc1ccc(F)cc1	PP1 counter 18 | PP1 confirm 17 | PP5 counter inactive
CCCCN(C(=O)Cc1ccc(S(=O)(=O)N2CCOCC2)s1)c1c(N)n(CC(C)C)c(=O)[nH]c1=O	none (no result: PP1 counter, SKKanGAS inh, IDE inh, PP5 primary)
COc1cc(/C=N\NC(=O)C2COc3ccccc3O2)cc(OC)c1O (stereo not given)	none
O=C(COC(=O)COc1cccc(Br)c1)Nc1ccc(F)cc1F	none (no result: SKKanGAS inh)
O=C(CSc1nc2ccc(NC(=O)CSc3nnnn3-c3ccccc3)cc2s1)Nc1ccccc1	PP1 counter 20 | PP1 confirm 26 | PP5 counter inactive
COc1ccc2ccccc2c1CNC(C)c1ccccc1 (stereo not given)	none
Cc1ccn2c(Nc3ccccc3)c(-c3ccccn3)nc2c1	PP1 counter 31, SKKanGAS inh 76 | PP1 confirm 33 | PP5 counter inactive
O=C(O)C1Nc2ccc(OC(F)(F)F)cc2C2C=CCC12 (stereo not given)	PP1 counter 22 (no result: IDE cell activ, Granule exo inh) | PP1 confirm inactive | PP5 counter inactive
NS(=O)(=O)c1ccc(NC(=S)N2CCN(C(=O)C3CCCO3)CC2)cc1 (stereo not given)	none
N#CC1=C(N)SC(N)=C(C#N)C1c1ccc(C(F)(F)F)cc1	PP1 counter 39 (no result: IDE cell activ, Granule exo inh) | PP1 confirm inactive | PP5 counter inactive
Cc1sc(N(C(=O)CCc2ccccc2)c2ccc(C(=O)O)cc2)nc1-c1ccccc1	PP1 counter 20 | PP1 confirm 15 | PP5 counter inactive
Cc1ccc(S(=O)(=O)N2CCC(=O)N(C(COCc3cccc(C(F)(F)F)c3)Cc3ccccc3)CC2)cc1 (stereo not given)	PP1 counter 20 | PP1 confirm inactive | PP5 counter inactive
O=C(NC1CCN(Cc2ccc(Cl)cc2)CC1)c1cn(-c2ccccc2)nc1-c1cccnc1	none (no result: SKKanGAS inh)
Cc1cc2oc(C(=O)Nc3ccc(S(=O)(=O)Nc4nccs4)cc3)cc(=O)c2cc1Cl	PP1 counter 39 | PP1 confirm 31 | PP5 counter inactive
COc1ccccc1OCc1nnc(SCC(=O)N2CCCC2)o1	none
CC(=O)Nc1ccnc(-c2cccnc2)n1	none
CCOc1ccc(-n2c(O)c(/C=N/NC(=O)C3COc4ccccc4O3)c3ccccc3c2=O)cc1 (stereo not given)	PP1 counter 23, SKKanGAS inh 73 | PP1 confirm 28 | PP5 counter inactive
O=C(O)c1cc(-c2cc3ccccc3o2)nn1-c1ccccc1	PP1 counter 45 | PP1 confirm 45 | PP5 counter inactive
CCCC(=O)NC(c1ccc(C)cc1)c1ccc2cccnc2c1O (stereo not given)	PP1 counter 23, SKKanGAS inh 72 | PP1 confirm 18 | PP5 counter inactive
O=C(O)CCN1C(=O)/C(=C\c2cccc(OCC(=O)Nc3ccc(Cl)cc3)c2)SC1=S	PP1 counter 24 | PP1 confirm inactive | PP5 counter inactive
N#C/C(=C/c1cccc(O)c1)C(=O)NCc1ccc(Cl)cc1	none
CN(C)c1ccc2c(c1[N+](=O)[O-])Cc1ccccc1-2	none (no result: PP1 counter, SKKanGAS inh, IDE inh, PP5 primary)
Cc1ccc2nc(-c3ccc(NS(=O)(=O)c4ccccc4)cc3)sc2c1	none
Cc1ccc(S(=O)(=O)N(CC(=O)N/N=C/c2ccccc2C(=O)O)c2cc(Cl)cc(Cl)c2)cc1	PP1 counter 19 | PP1 confirm 19 | PP5 counter inactive
COc1cccc(CNS(=O)(=O)c2cc(Br)ccc2Br)c1	none (no result: PP1 counter, IDE cell activ, SKKanGAS inh, IDE inh, PP5 primary)
O=C(N=Nc1c(O)[nH]c2ccc([N+](=O)[O-])cc12)c1ccccc1[N+](=O)[O-]	none
